Source: article PMC7862700, “An all-to-all approach to the identification of sequence-specific readers for epigenetic DNA modifications on cytosine”

Experiments:
Assay in all cases: DAPPL (digital affinity profiling via proximity ligation, sequencing); 10 mM Tris-HCl pH 7.5, 50 mM NaCl, 1 mM DTT, 4% glycerol, room temperature, 30 min; GST-TFs on glutathione beads, 16-mer random dsDNA library, 0.1% formaldehyde crosslink after washing; high values mean tight binding
FLI1 = biological target: T1, FLI1 (Homo sapiens, UniProt Q01543 1-452); conditions: protein: recombinant; tags: N-terminal GST; dsDNA, one strand shown
T1 sequence: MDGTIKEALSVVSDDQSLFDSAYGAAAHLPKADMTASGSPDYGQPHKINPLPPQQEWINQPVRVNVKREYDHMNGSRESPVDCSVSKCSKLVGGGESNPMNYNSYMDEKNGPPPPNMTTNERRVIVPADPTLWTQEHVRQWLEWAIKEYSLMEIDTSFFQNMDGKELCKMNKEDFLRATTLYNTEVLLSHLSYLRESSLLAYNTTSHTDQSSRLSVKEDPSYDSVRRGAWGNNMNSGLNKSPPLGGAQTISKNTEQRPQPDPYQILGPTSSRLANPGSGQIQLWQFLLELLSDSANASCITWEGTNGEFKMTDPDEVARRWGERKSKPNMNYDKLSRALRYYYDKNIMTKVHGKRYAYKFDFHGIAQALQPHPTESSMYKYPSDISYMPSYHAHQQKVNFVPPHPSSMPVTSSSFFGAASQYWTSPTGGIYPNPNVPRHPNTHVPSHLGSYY
In short: (§1)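 Beads coated with glutathione captured GST-fused human transcription factors that had been expressed in yeast, and the factors were then given DNA barcodes and pooled with a tag-only sample. The pools were incubated with 200 nmole of a random double-stranded 16-mer DNA library in Tris/NaCl/DTT/glycerol buffer for 30 min at room temperature, washed, crosslinked with 0.1% formaldehyde and proximity-ligated with BsaI/T4 ligase at 37 °C for 1 h. PCR amplification and Illumina NextSeq500 sequencing came last. Binding signal is each hexamer's read frequency for a factor divided by its frequency for the tag-only sample.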

ELK1 = biological target: T2, ELK1 (Homo sapiens, UniProt P19419 1-428); conditions: protein: recombinant; tags: N-terminal GST; dsDNA, one strand shown
T2 sequence: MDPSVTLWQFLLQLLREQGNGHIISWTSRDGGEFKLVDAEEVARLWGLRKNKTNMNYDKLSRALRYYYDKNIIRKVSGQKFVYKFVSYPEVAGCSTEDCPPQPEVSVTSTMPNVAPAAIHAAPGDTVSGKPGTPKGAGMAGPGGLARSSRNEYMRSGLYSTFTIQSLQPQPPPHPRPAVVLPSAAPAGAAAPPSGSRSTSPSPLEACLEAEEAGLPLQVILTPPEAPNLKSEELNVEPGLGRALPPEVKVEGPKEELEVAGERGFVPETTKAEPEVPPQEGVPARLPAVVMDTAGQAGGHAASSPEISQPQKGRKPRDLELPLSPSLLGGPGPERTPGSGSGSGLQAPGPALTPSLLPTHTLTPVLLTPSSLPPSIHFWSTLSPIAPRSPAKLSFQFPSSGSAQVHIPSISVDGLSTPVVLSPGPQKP
In short: as §1

GABPA = biological target: T3, GABPA (Homo sapiens, UniProt Q06546 1-454); conditions: protein: recombinant; tags: N-terminal GST; dsDNA, one strand shown
T3 sequence: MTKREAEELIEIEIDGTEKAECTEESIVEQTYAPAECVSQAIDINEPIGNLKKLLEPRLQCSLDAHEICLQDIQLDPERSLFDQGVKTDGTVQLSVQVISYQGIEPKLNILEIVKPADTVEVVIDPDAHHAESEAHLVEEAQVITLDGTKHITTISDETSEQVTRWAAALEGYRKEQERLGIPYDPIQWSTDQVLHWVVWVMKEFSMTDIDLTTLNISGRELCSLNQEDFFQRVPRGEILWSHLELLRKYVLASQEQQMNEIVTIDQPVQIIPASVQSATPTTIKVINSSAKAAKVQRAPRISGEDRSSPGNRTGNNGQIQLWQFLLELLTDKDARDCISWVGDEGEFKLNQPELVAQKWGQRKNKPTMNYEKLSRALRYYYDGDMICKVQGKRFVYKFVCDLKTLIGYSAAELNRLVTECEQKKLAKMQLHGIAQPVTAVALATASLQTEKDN
In short: as §1

ERG = biological target: T4, ERG (Homo sapiens, UniProt P11308 1-479); conditions: protein: recombinant; tags: N-terminal GST; dsDNA, one strand shown
T4 sequence: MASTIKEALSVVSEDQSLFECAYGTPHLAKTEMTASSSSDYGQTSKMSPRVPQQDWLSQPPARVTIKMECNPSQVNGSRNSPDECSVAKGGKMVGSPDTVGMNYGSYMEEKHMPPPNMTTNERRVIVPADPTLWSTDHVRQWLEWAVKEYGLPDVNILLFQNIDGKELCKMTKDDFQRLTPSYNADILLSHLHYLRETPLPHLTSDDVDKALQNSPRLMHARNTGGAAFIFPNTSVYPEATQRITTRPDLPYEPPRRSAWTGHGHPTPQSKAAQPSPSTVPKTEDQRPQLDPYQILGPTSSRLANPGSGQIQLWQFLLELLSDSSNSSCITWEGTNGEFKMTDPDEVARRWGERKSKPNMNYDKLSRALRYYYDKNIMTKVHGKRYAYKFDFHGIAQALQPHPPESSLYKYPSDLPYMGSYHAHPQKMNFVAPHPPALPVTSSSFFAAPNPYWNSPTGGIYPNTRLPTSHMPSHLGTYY
In short: as §1

ELF1 = ELF1 (Homo sapiens, UniProt P32519 1-619); conditions: protein: recombinant; tags: N-terminal GST; dsDNA, one strand shown
In short: as §1

EHF = biological target: T5, EHF (Homo sapiens, UniProt Q9NZC4 1-300); conditions: protein: recombinant; tags: N-terminal GST; dsDNA, one strand shown
T5 sequence: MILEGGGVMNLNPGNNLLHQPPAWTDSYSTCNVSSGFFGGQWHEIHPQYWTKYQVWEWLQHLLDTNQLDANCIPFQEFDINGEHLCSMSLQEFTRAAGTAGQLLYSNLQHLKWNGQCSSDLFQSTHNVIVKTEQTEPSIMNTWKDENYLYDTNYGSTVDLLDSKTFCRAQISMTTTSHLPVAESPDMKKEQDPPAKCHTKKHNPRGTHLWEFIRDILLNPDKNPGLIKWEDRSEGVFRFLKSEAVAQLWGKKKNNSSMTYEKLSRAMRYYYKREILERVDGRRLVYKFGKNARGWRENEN
In short: as §1

SPIB = SPIB (Homo sapiens, UniProt Q01892 1-262); conditions: protein: recombinant; tags: N-terminal GST; dsDNA, one strand shown
In short: as §1

ELK3 = biological target: T6, ELK3 (Homo sapiens, UniProt P41970 1-407); conditions: protein: recombinant; tags: N-terminal GST; dsDNA, one strand shown
T6 sequence: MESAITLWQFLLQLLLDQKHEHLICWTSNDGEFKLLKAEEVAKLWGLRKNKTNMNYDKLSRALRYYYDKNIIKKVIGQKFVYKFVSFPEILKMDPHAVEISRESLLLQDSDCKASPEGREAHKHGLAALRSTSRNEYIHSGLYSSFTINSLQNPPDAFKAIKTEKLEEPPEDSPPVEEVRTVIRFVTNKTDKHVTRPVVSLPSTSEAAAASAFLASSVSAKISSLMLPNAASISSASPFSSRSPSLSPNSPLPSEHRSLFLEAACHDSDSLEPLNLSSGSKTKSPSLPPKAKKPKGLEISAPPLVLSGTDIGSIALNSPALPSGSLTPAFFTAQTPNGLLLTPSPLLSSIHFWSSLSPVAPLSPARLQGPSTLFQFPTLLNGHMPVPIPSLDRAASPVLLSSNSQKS
In short: as §1

FEV = biological target: T7, FEV (Homo sapiens, UniProt Q99581 1-238); conditions: protein: recombinant; tags: N-terminal GST; dsDNA, one strand shown
T7 sequence: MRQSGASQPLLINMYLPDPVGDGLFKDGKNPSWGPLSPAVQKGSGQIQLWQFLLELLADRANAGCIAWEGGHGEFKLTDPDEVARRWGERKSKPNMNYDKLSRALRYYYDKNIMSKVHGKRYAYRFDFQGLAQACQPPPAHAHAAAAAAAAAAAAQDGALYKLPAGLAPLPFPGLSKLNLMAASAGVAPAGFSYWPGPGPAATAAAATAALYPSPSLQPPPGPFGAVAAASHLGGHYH
In short: as §1

ETV5 = ETV5 (Homo sapiens, UniProt P41161 1-510); conditions: protein: recombinant; tags: N-terminal GST; dsDNA, one strand shown
In short: as §1

HSF1 = HSF1 (Homo sapiens, UniProt Q00613 1-529); conditions: protein: recombinant; tags: N-terminal GST; chain copies: 3; dsDNA, one strand shown
In short: as §1

SPIC = biological target: T8, SPIC (Homo sapiens, UniProt Q8N5J4 1-248); conditions: protein: recombinant; tags: N-terminal GST; dsDNA, one strand shown
T8 sequence: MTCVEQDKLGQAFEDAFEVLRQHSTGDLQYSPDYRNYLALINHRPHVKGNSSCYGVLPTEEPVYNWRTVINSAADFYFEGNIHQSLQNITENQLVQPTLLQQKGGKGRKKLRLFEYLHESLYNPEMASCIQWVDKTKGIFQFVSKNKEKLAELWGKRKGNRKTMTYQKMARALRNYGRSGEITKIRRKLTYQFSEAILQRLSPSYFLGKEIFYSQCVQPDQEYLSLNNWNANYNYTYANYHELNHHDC
In short: as §1

ELF4 = ELF4 (Homo sapiens, UniProt Q99607 1-663); conditions: protein: recombinant; tags: N-terminal GST; dsDNA, one strand shown
In short: as §1

ETV2 = biological target: T9, ETV2 (Homo sapiens, UniProt O00321 1-342); conditions: protein: recombinant; tags: N-terminal GST; dsDNA, one strand shown
T9 sequence: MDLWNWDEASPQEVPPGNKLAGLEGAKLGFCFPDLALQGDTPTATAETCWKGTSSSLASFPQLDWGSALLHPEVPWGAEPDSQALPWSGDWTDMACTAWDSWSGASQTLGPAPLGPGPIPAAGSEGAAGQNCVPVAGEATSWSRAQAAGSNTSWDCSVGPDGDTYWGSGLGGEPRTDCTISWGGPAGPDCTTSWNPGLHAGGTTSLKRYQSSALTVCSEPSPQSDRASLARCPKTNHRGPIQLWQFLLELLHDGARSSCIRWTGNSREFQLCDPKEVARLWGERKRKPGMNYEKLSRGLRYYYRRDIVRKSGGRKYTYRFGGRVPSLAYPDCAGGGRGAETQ
In short: as §1

CRX = CRX (Homo sapiens, UniProt O43186 1-299); conditions: protein: recombinant; tags: N-terminal GST; dsDNA, one strand shown
In short: as §1

ETV1 = ETV1 (Homo sapiens, UniProt P50549 1-477); conditions: protein: recombinant; tags: N-terminal GST; dsDNA, one strand shown
In short: as §1

SPI1 = SPI1 (Homo sapiens, UniProt P17947 1-270); conditions: protein: recombinant; tags: N-terminal GST; dsDNA, one strand shown
In short: as §1

ELF3 = biological target: T10, ELF3 (Homo sapiens, UniProt P78545 1-371); conditions: protein: recombinant; tags: N-terminal GST; dsDNA, one strand shown
T10 sequence: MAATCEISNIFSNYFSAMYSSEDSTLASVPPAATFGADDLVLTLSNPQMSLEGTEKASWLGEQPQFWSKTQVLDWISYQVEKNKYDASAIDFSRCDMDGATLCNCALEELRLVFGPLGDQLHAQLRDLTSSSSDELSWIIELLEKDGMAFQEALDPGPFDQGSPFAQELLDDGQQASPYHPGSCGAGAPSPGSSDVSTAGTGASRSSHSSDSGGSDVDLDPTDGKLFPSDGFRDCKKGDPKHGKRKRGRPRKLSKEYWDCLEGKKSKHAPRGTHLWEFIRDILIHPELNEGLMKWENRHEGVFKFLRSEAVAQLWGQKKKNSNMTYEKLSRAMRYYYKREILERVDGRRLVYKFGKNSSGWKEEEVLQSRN
In short: as §1

Sequence of ETV1 (P50549 whole entry): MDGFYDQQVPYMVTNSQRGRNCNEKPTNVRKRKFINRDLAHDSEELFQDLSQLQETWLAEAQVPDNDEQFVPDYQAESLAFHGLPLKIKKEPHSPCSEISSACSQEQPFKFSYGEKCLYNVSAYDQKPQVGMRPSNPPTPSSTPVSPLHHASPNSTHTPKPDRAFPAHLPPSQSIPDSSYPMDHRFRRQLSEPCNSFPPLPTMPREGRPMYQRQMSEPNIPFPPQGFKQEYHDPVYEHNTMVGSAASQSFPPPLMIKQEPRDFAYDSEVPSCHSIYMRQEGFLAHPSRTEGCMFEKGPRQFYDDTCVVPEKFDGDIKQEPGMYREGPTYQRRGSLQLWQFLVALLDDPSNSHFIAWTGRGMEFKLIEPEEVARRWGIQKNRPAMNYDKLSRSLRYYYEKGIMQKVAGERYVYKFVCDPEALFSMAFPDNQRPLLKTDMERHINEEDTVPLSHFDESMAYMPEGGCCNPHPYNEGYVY
Sequence of ELF4 (Q99607 whole entry): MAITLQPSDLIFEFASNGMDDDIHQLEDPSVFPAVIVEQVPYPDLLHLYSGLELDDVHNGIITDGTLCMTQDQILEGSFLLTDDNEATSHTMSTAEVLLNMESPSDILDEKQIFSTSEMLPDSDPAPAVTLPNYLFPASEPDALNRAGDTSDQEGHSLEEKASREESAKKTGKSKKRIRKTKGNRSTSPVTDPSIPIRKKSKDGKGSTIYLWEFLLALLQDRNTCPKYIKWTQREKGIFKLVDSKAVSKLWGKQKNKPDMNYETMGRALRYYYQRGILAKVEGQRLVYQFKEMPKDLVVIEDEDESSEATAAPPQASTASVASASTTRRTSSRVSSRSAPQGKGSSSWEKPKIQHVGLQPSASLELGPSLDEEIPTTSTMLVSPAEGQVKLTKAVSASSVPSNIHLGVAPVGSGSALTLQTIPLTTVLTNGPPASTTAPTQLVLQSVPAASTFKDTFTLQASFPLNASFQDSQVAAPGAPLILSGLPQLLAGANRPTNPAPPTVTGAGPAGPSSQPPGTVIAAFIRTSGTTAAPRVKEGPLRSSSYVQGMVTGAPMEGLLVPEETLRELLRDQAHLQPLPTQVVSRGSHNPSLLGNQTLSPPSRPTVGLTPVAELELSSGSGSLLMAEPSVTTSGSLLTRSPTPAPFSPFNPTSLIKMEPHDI
Sequence of SPIB (Q01892 whole entry): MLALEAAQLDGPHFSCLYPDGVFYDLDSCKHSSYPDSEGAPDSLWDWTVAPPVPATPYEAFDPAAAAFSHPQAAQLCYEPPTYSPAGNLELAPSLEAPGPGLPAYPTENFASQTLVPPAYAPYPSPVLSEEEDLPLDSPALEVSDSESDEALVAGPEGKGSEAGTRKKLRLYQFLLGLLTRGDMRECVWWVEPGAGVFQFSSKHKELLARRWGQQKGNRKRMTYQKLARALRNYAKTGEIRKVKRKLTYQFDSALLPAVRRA
Sequence of ELF1 (P32519 whole entry): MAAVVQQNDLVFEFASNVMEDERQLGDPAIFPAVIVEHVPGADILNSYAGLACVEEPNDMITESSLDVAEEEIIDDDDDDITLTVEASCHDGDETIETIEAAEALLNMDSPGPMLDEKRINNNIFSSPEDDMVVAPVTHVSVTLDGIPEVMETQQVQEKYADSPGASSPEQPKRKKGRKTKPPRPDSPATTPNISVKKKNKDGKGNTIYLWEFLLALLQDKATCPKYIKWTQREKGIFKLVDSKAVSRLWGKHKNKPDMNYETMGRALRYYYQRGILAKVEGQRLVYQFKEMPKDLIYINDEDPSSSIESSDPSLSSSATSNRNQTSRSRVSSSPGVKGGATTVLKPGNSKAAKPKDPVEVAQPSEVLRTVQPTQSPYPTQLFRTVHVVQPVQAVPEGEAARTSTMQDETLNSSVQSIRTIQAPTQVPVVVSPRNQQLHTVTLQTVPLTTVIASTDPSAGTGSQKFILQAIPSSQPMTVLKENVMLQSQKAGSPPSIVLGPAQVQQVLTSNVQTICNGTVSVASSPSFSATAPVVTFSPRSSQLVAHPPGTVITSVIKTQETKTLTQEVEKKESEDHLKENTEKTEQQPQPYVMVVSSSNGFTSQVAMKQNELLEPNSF
Sequence of ETV5 (P41161 whole entry): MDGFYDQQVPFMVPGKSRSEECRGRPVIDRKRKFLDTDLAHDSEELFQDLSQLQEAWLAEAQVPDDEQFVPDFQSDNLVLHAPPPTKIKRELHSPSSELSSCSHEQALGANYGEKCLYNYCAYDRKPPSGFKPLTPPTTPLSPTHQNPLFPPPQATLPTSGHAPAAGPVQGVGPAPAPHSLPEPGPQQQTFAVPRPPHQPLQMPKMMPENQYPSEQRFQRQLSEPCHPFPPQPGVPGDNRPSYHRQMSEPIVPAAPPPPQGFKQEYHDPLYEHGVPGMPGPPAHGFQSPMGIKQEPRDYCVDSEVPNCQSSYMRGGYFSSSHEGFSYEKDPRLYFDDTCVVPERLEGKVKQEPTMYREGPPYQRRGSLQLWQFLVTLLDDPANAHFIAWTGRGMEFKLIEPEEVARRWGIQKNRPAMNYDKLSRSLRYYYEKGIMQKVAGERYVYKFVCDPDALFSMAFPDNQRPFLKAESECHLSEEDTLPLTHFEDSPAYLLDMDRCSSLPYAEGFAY
Sequence of HSF1 (Q00613 whole entry): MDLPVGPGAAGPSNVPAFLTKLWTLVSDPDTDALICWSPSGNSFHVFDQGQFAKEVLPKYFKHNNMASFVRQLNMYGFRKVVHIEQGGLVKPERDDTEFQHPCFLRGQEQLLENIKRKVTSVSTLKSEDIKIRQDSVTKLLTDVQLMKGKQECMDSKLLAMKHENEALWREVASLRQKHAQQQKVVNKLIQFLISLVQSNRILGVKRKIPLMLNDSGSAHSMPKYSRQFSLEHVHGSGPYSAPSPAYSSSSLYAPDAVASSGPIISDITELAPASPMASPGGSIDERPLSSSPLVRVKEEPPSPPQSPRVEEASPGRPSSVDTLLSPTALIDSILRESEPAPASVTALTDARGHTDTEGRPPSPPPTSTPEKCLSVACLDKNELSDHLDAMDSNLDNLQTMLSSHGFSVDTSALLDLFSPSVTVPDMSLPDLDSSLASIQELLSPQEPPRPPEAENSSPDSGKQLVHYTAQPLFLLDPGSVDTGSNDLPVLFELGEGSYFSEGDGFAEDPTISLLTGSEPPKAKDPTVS
Sequence of CRX (O43186 whole entry): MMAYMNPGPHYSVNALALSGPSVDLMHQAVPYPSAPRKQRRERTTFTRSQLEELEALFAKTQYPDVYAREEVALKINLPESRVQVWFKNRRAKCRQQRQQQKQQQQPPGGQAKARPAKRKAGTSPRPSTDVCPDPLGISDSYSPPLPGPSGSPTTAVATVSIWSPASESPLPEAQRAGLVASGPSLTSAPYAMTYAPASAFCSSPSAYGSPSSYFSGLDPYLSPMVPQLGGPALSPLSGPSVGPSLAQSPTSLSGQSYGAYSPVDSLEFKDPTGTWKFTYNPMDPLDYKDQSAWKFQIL

Sequence | binding signal (FLI1) | binding signal (ELK1) | binding signal (GABPA) | binding signal (ERG) | binding signal (ELF1) | binding signal (EHF) | binding signal (SPIB) | binding signal (ELK3) | binding signal (FEV) | binding signal (ETV5) | binding signal (HSF1) | binding signal (SPIC) | binding signal (ELF4) | binding signal (ETV2) | binding signal (CRX) | binding signal (ETV1) | binding signal (SPI1) | binding signal (ELF3)
ATACCA | 1.02 fold enrichment (6-mer frequency, TF over GST control) | 1.07 fold enrichment (6-mer frequency, TF over GST control) | 1.02 fold enrichment (6-mer frequency, TF over GST control) | 1.01 fold enrichment (6-mer frequency, TF over GST control) | 1.06 fold enrichment (6-mer frequency, TF over GST control) | 1.08 fold enrichment (6-mer frequency, TF over GST control) | 1.01 fold enrichment (6-mer frequency, TF over GST control) | 1.06 fold enrichment (6-mer frequency, TF over GST control) | 1.08 fold enrichment (6-mer frequency, TF over GST control) | 1.01 fold enrichment (6-mer frequency, TF over GST control) | 1.03 fold enrichment (6-mer frequency, TF over GST control) | 1.03 fold enrichment (6-mer frequency, TF over GST control) | 1.09 fold enrichment (6-mer frequency, TF over GST control) | 1.08 fold enrichment (6-mer frequency, TF over GST control) | 1.04 fold enrichment (6-mer frequency, TF over GST control) | 1.05 fold enrichment (6-mer frequency, TF over GST control) |  | 
CTATGA | 1.03 fold enrichment (6-mer frequency, TF over GST control) | 1.13 fold enrichment (6-mer frequency, TF over GST control) | 1.18 fold enrichment (6-mer frequency, TF over GST control) | 1.06 fold enrichment (6-mer frequency, TF over GST control) | 1.16 fold enrichment (6-mer frequency, TF over GST control) | 1.14 fold enrichment (6-mer frequency, TF over GST control) | 1.13 fold enrichment (6-mer frequency, TF over GST control) | 1.01 fold enrichment (6-mer frequency, TF over GST control) | 1.08 fold enrichment (6-mer frequency, TF over GST control) | 1.07 fold enrichment (6-mer frequency, TF over GST control) | 1.04 fold enrichment (6-mer frequency, TF over GST control) | 1.17 fold enrichment (6-mer frequency, TF over GST control) | 1.1 fold enrichment (6-mer frequency, TF over GST control) | 1.19 fold enrichment (6-mer frequency, TF over GST control) |  | 1.02 fold enrichment (6-mer frequency, TF over GST control) | 1.03 fold enrichment (6-mer frequency, TF over GST control) | 1.15 fold enrichment (6-mer frequency, TF over GST control)
